From the supplement of paper PMC6555819 come the findings set out here.

Common to all, as to test: PBM binding z-score (relative to random genomic background probes); higher = stronger binding; sequences stand for … in GC…GCGATTGACAGCGTAGAATGAAGG
In experiment [1] the test system is RARb homodimer (NR concentration 270 nM). Summed up: (§1)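 On custom Agilent 4×180K arrays, double-stranded probes with 34-nt variable regions carried direct-repeat seeds, single-nucleotide variants, half-site ablations or random human genomic background. Ligand-free nuclear receptor dimers were applied for 1 h, and binding was read with antibodies against each partner (one per run). Binding z-scores come from regression-normalized fluorescence, with the random background probes as reference.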

Experiment [2] concerns RARg:RXRa (NR concentration 270 nM, RXRa partner concentration 90 nM). Summed up:
as §1

The subject of experiment [3] is RARg homodimer (NR concentration 270 nM). Summed up: as §1
Experiment [4] deals with RXRa DBDmut IVT, anti-RXR (DBD mutation: RXRa K156A/R161A, NR concentration 90 nM). Summed up: as §1
Experiment [5] has as its system RXRa homodimer (NR concentration 180 nM). Summed up:
as §1

The subject of experiment [6] is THRa:RXRa (NR concentration 90 nM, RXRa partner concentration 90 nM). In outline: as §1
The test system of experiment [7] is THRa homodimer (NR concentration 90 nM). In outline:
as §1

The subject of experiment [8] is VDR homodimer (NR concentration 270 nM). Summed up: as §1

In the case of ACTACCAGGCCAAGGGTCACTCAAGATTAGTCCG, the PBM binding z-score is 4.07 in experiment [1]; 4.15 in experiment [2]; 3.87 in experiment [3]; 0.629 in experiment [4]; 4.2 in experiment [5]; 3.3 in experiment [6]. In addition, the PBM binding z-score turned out to be 1.15 in experiment [7] and 2.13 in experiment [8].

For TCGAGTAGGTTCCCAATGGGGCATTCAGCTTTCT, the PBM binding z-score in experiment [1] is -0.191; in experiment [2], -0.766; in experiment [3] it was -0.954; in experiment [4], 0.269; in experiment [5], -0.493; in experiment [6] it was -0.435. Also, the figures for the PBM binding z-score in experiment [7] and in experiment [8] were -0.628 and -1.15, respectively.

Take AGAACGAGGGCACGCTGAGTCGATAGCAGAGTAG: the PBM binding z-score in experiment [1] is 1.02; in experiment [2], 1.92; in experiment [3], 2.12; in experiment [4], 1.87; in experiment [5], 1.29; in experiment [6], 1.72. The PBM binding z-score in experiment [7] was -0.22; in experiment [8], 0.912.

As for CCTTACGGCTCACGAGGTTATAGCACGACGAGCG, the PBM binding z-score was 0.414 in experiment [1]; 0.351 in experiment [2]; 0.335 in experiment [3]; 0.229 in experiment [4]; 0.925 in experiment [5]; 1.39 in experiment [6]. Further, the PBM binding z-score is 0.522 in experiment [7] and 0.564 in experiment [8].

CGTCCACGGTCAGAGAGGTCAGTGAATGCCGAGT: the PBM binding z-score was found to be 4.32 in experiment [1]; 3.6 in experiment [2]; 4.74 in experiment [3]; 0.914 in experiment [4]; 2.75 in experiment [5]; 2.54 in experiment [6]. The PBM binding z-score was 0.458 in experiment [7] and 2.11 in experiment [8].

With TCATATAGGTGAACAGGTGAAAGTCCGTAAGTTA, the PBM binding z-score in experiment [1] came out at 1.38; in experiment [2], 1.52; in experiment [3], 1.13; in experiment [4], 1.68; in experiment [5], 1.75; in experiment [6], 1.13. In addition, the PBM binding z-score is 0.464 in experiment [7] and 0.153 in experiment [8].

On to ACTCGGAGGACAAAGGTCAGAGATACGCCAGTGA, for which the PBM binding z-score in experiment [1] stood at 4.52; in experiment [2], 6.21; in experiment [3] it was 5.31; in experiment [4], 1.01; in experiment [5], 5.52; in experiment [6], 3.61. In addition, the PBM binding z-score in experiment [7] was 0.755; in experiment [8], 1.56.
